Data reported in the supplement of paper PMC10338343.
± gives the standard deviation.

system: MILI (PIWIL2) piRISC loaded with piRNA #1 (26 nt); assay: pre-steady-state target cleavage rate (min^-1); guide: piRNA #1 5'p-UGAGGUAGUAGGUUGUAUAGUAUCCA; MIWI and MILI are mouse PIWI proteins and EfPiwi is from a freshwater sponge; tags in brackets are library labels; higher = faster piRNA-guided slicing of the target; details: auxiliary factor: 500 nM mouse GTSF1
How it was run: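 The pre-steady-state cleavage rate was obtained by Cleave-'n-Seq with a burst-and-steady-state fit. A transcribed, DNA-blocked target RNA library (0.1 nM) was mixed with 1 nM active affinity-purified piRISC carrying one synthetic guide, with or without 500 nM GTSF1 partner protein, in HEPES–potassium acetate buffer at 33 °C for 0–8 or 0–960 min. Uncleaved targets were sequenced and normalised to depth and to weakly complementary targets, with three trials pooled and k3 capped at 0.0001 min^-1.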

**Q.** For GGAGACCUAUGUAUACAACCUAUUACCUCA, which “pre-steady-state target cleavage rate” value is on record?
**A.** 0.0697 ± 0.0079

**Q.** Which “pre-steady-state target cleavage rate” value does the source give for GGAGACCUAUCUAUUCAACGUACUACCUCA here?
**A.** 0.00945 ± 0.003

**Q.** With GGAGACCUAAGUAUUCAACCUACUACCUCA as the sequence, how does the “pre-steady-state target cleavage rate” value read?
**A.** 0.0617 ± 0.0092

**Q.** How did the “pre-steady-state target cleavage rate” value turn out when GGAGACCUAACUAUACUACCUACUUCCUCA was run?
**A.** 0.0587 ± 0.013

**Q.** For GGAGACCUUACUAUACAUCCUACAACCUCA, which “pre-steady-state target cleavage rate” value is on record?
**A.** 0.214 ± 0.019

**Q.** For GGAGACGAUACUAUACAACCUAAUACCUCA, which “pre-steady-state target cleavage rate” value is on record?
**A.** 0.103 ± 0.015

**Q.** With GGAGACCUAUGAUUACAUCCAACUACCUCA as the sequence, how does the “pre-steady-state target cleavage rate” value read?
**A.** 0.00328 ± 0.003

**Q.** For GGAGACCUAUGUAUACAACCUACUAACUCA, which “pre-steady-state target cleavage rate” value is on record?
**A.** 0.0355 ± 0.0081

**Q.** Which “pre-steady-state target cleavage rate” value does the source give for GGAGACCUAUGAUAACAUCCUACAACCUCA here?
**A.** 0.00633 ± 0.0025

**Q.** GGAGACCUAUGUAUACCACCUACUACCUCA was tested. Which “pre-steady-state target cleavage rate” value did it give?
**A.** 0.0404 ± 0.0088

**Q.** For GGAGACCUUUCUAUACAACCUACAACCUCA, which “pre-steady-state target cleavage rate” value is on record?
**A.** 0.0806 ± 0.01

**Q.** GGAGACCUAUGAUUACAACCUACUGACCUCA was tested. Which “pre-steady-state target cleavage rate” value did it give?
**A.** 0.00605 ± 0.0028

**Q.** With GGAGACCUAUGUAUACAACGUACUACCUGA as the sequence, how does the “pre-steady-state target cleavage rate” value read?
**A.** 0.00357 ± 0.0021

**Q.** Which “pre-steady-state target cleavage rate” value does the source give for GGAGAGGAUACUAUACAAGCUACUAGCUCA here?
**A.** 0.0601 ± 0.013

**Q.** For GGAGACCUAUGAUAACAACCUACUACCUGCA, which “pre-steady-state target cleavage rate” value is on record?
**A.** 0.00443 ± 0.0033

**Q.** For GGAGACCUAUGAUAUGUACGUACUACCUGA, which “pre-steady-state target cleavage rate” value is on record?
**A.** < 0.0001

**Q.** Which “pre-steady-state target cleavage rate” value does the source give for “GGAGACCUAUGAUAACAACCUACUACCUCG [g2:g16:cont:t1G]” here?
**A.** 0.00536 ± 0.0027

**Q.** For GGAGACCUAACUAUUCAACCUACUUCCUCA, which “pre-steady-state target cleavage rate” value is on record?
**A.** 0.0529 ± 0.018

**Q.** GGAGACCUUACUAAACAUCCUACUACCUCA was tested. Which “pre-steady-state target cleavage rate” value did it give?
**A.** 0.208 ± 0.017

**Q.** For GGAGACGAUACUAAAGAACCUACUACCUCA, which “pre-steady-state target cleavage rate” value is on record?
**A.** 0.166 ± 0.011

**Q.** With GGAGACGAUACUAUAGAACCUACAACCUCA as the sequence, how does the “pre-steady-state target cleavage rate” value read?
**A.** 0.0115 ± 0.0039

**Q.** How did the “pre-steady-state target cleavage rate” value turn out when GGAGACCUAUGAAUACAACCUACUAGCUCA was run?
**A.** 0.00444 ± 0.0022

**Q.** GGAGACCAUACUAAACAACCUACUUCCUCA was tested. Which “pre-steady-state target cleavage rate” value did it give?
**A.** 0.068 ± 0.011

**Q.** How did the “pre-steady-state target cleavage rate” value turn out when GGAGACCUUACAAUACAAGCUACUACCUCA was run?
**A.** 0.191 ± 0.011

**Q.** Which “pre-steady-state target cleavage rate” value does the source give for GGAGACCUAUCAAAACAACCUACUACCUCA here?
**A.** 0.0082 ± 0.0029

**Q.** With GGAGACCUAUGUAUACUACCUACUACGUCA as the sequence, how does the “pre-steady-state target cleavage rate” value read?
**A.** 0.0155 ± 0.0032

**Q.** For GGAGACGAUACUAUACAACCAACAACCUCA, which “pre-steady-state target cleavage rate” value is on record?
**A.** 0.00726 ± 0.0036

**Q.** For GGAGACGAUACUAAACAACCUACUACCACA, which “pre-steady-state target cleavage rate” value is on record?
**A.** 0.214 ± 0.019

**Q.** GGAGACCUAUCUAUACAACGUACUAGCUCA was tested. Which “pre-steady-state target cleavage rate” value did it give?
**A.** 0.00553 ± 0.0029

**Q.** How did the “pre-steady-state target cleavage rate” value turn out when GGAGACCUAUCUAUACAAGCAACUACCUCA was run?
**A.** 0.00953 ± 0.0029

**Q.** With GGAGACCUAUCUAAACAACCAACUACCUCA as the sequence, how does the “pre-steady-state target cleavage rate” value read?
**A.** 0.00401 ± 0.0024

**Q.** For GGAGACCUAACUAUACUACCUUCUACCUCA, which “pre-steady-state target cleavage rate” value is on record?
**A.** 0.00544 ± 0.0042

**Q.** Which “pre-steady-state target cleavage rate” value does the source give for GGAGACCAUACUAAACAACCUACUACGUCA here?
**A.** 0.0881 ± 0.014

**Q.** Which “pre-steady-state target cleavage rate” value does the source give for GGAGACCUAUCUAUACAACCUACGACCUCA here?
**A.** 0.0973 ± 0.013

**Q.** GGAGACCUAUGUAUUCAUCCUACUACCUCA was tested. Which “pre-steady-state target cleavage rate” value did it give?
**A.** 0.0771 ± 0.011

**Q.** GGAGACCUAACAAUACAACCUAGUACCUCA was tested. Which “pre-steady-state target cleavage rate” value did it give?
**A.** 0.00888 ± 0.0052

**Q.** For GGAGACCUAUGUAUACAACCUACUAGCUCA, which “pre-steady-state target cleavage rate” value is on record?
**A.** 0.0155 ± 0.0035

**Q.** For GGAGACCUAACUAUACUUGCUACUACCUCA, which “pre-steady-state target cleavage rate” value is on record?
**A.** 0.0149 ± 0.0044

**Q.** How did the “pre-steady-state target cleavage rate” value turn out when GGAGACCUAUGAAUACCAACCUACUACCUCA was run?
**A.** 0.00269 ± 0.0026

**Q.** GGAGACCUAUGAUAUGAAGCUACUUCCUCA was tested. Which “pre-steady-state target cleavage rate” value did it give?
**A.** < 0.0001
